Data: PubChem BioAssay (EPA / NIEHS)
Where “and” joins values, the source holds several entries; their conditions need not be identical. Equal values may be shown once. The source holds several records for some structures; these can differ, active in one and inactive in another. Calls of active or inactive are those of the source. Rule for the calls: active = hit-call score of the fitted dose curve at least 0.9, where 1 is the maximum; inactive = score below 0.9.

Each compound was assayed on TIMP metallopeptidase inhibitor 2 (TIMP2), TIMP2 (gene 7077) (assay: BSK_hDFCGF_TIMP2: BioMAP Diversity Plus: hDFCGF Assay for TIMP metallopeptidase inhibitor 2 (TIMP2) Biomarker Activity (AID 2284289)). Conditions: primary human foreskin fibroblasts.
Method: BSK_hDFCGF is a cell-based, multiplexed-readout assay that uses foreskin fibroblast, a human skin primary cell, with measurements taken at 24 hours after chemical dosing in a 96-well plate.BSK_hDFCGF_TIMP2 is an assay component measured in the BSK_hDFCGF assay. It measures TIMP-2 antibody related to regulation of gene expression using ELISA technology.Data from the assay component BSK_hDFCGF_TIMP2 was analyzed at the endpoint, BSK_hDFCGF_TIMP2, in the positive analysis fitting direction relative to DMSO as the negative control and baseline of activity. Using a type of binding reporter, gain or loss-of-signal activity can be used to understand protein changes. To generalize the intended target to other relatable targets, this assay endpoint is annotated to the 'protease' intended target family, where the subfamily is 'matrix metalloproteinase'.
The levels of cell surface (or secreted, indicated by the prefix "s") biomarker endpoints were measured by ELISA. Overt cytotoxicity to cells in confluent adherent cultures (all systems other than the BT system) was assessed by measuring total protein levels using sulforhodamine B (SRB) staining in parallel cultures at the time of biomarker measurements, indicated as SRB endpoints. For proliferation assays for adherent cell types, individual cell types are cultured at sub-confluence and relative cell numbers quantified by SRB staining at time points optimized for each system (48 h: 3C and CASM3C systems; 72 h: BT and HDF3CGF systems; 96 h: SAg system). SRB was performed by staining cells with 0.1% SRB after fixation with 10% TCA and reading wells at 560 nm.Viability and proliferation of PBMC (T cells) was quantified by Alamar Blue reduction for the SAg and BT systems. For PBMC viability (referred to as PBMC Cytotoxicity within the assay endpoint names), cells were plated (75,000/well in a 96-well plate) and then chemical samples added for 1 h before addition of activators, SEB and TSST-1 (20 ng/mL final concentration each). Cells were incubated for 90 h. Then, Alamar Blue (20 uL/well) (Invitrogen, Cat DAL1100) was added for 6 h, and the plates were read with a fluorescence microplate reader at 546/580 nm (excitation/emission). For PBMC proliferation, cells were plated and activated as above but incubated for only 16 h prior to addition of Alamar Blue. Plates were read after 6 h.

| Structure (SMILES) | AC50 | outcome |
| --- | --- | --- |
| Oc1c(Cl)cc(Cl)cc1Sc1cc(Cl)cc(Cl)c1O | 2.33 µM (active) and 1.67 µM (active) | – |
| C=CC(=O)OCCC(F)(F)C(F)(F)C(F)(F)C(F)(F)C(F)(F)C(F)(F)C(F)(F)C(F)(F)F | – | inactive |
| O=C(O)CCC(F)(F)C(F)(F)C(F)(F)C(F)(F)C(F)(F)F | – | inactive |
| OCC(F)(F)C(F)(F)C(F)(F)C(F)(F)C(F)(F)C(F)(F)C(F)(F)C(F)(F)C(F)(F)C(F)(F)C(F)(F)F | – | inactive |
| O=C(CC(=O)C(F)(F)C(F)(F)C(F)(F)F)c1cccs1 | 7.8 µM (active) | inactive |
| O=S(=O)(O)C(F)(F)C(F)(F)C(F)(F)C(F)(F)C(F)(F)C(F)(F)C(F)(F)C(F)(F)C(F)(F)C(F)(F)F | – | inactive |
| Oc1ccc(Cc2ccccc2O)cc1 | – | inactive |
| CN(Cc1cnc2nc(N)nc(N)c2n1)c1ccc(C(=O)N[C@@H](CCC(=O)O)C(=O)O)cc1 | – | inactive |
| CN(CCO)S(=O)(=O)C(F)(F)C(F)(F)C(F)(F)C(F)(F)C(F)(F)C(F)(F)C(F)(F)C(F)(F)F | 30.1 nM (active) and 23.8 nM (active) | – |
| CCCCCCCCCCCC | 12.6 µM (active) and 5.39 µM (active) | – |
| O=C(O)CCC(F)(F)C(F)(F)C(F)(F)C(F)(F)C(F)(F)C(F)(F)F | – | inactive |
| O=P(O)(O)CCC(F)(F)C(F)(F)C(F)(F)C(F)(F)C(F)(F)C(F)(F)F | – | inactive |
| O=C(O)C(F)(F)OC(F)(F)C(F)(F)OC(F)(F)C(F)(F)OC(F)(F)C(F)(F)C(F)(F)C(F)(F)F | 7.91 µM (active) and 7.94 µM (active) | – |
| O=C1NS(=O)(=O)c2ccccc21 | – | inactive |
| O=P(O)(O)CCC(F)(F)C(F)(F)C(F)(F)C(F)(F)C(F)(F)C(F)(F)C(F)(F)C(F)(F)F | – | inactive |
